# In PubChem BioAssay AID2685 (National Center for Advancing Translational Sciences (NCATS), 2010):
# Screen size: about 320,000 compounds; about 2,100 (0.66%) were called active. Inconclusive results (about 53%) are left out. Calls come from the whole dose curve; as a rule, active = well fitted inhibition curve with a large enough effect in the signal ratio, with a control signal flat (not every such curve was filed as active); inconclusive = small, poorly fitted or top-dose-only effect, or effect the other way, or a change in a side signal; inactive = flat fitted curve, though single readings scatter; the % refers to the signal ratio. The sample as a whole holds a higher share of actives than the screen did.
# Assay: qHTS Assay for Lipid Storage Modulators in Drosophila S3 Cells;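 for cell number change: cells counted by Cell Tracker Red CMTPX staining in the red channel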; for lipid storage change, negative = inhibition: % is set by controls: 0 for no effect and ±100 for the full control effect
# Conditions: BODIPY lipid droplet fluorescence, 18-24 h, cells fed with added oleic acid; cell number change: measured here: cell count max response; series mostly up to 46.1 µM; lipid storage change, negative = inhibition: at the top concentration
# How it was run: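 Drosophila S3 cells loaded with oleic acid (400 uM, as added) and compounds at several concentrations; lipid droplets imaged by 488-nm laser-scanning cytometry, 500–530 nm intensity and object ratio to cell channel. Percent activity normalized to 20 uM Triacsin C.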
# Potency is the fitted concentration of half-maximal effect.
SMILES,outcome,cell number change [%],"lipid storage change, negative = inhibition",Potency
CC(C)c1nc2sc3c(=O)[nH]cnc3c2c2c1CCC2,–,-2.67,5.84% (inactive),–
Cc1cccc(C)c1OCC1CNC(=O)O1 (stereo unspecified),inactive,9.47,–,–
COc1ccc(C(=O)OCc2cc(C)ccc2C)cc1S(=O)(=O)N1CCCC1,–,-10.2,–,0.082 µM (active)
CCOC(=O)C1CCCN(C(=O)c2cc(S(=O)(=O)Nc3ccccc3OC)ccc2C)C1 (stereo unspecified),–,12,7.98% (inactive),–
CCOc1cc(/C=C2\SC(=S)N(N3CCOCC3)C2=O)ccc1O,–,-15.1,-7.43% (inactive),–
CC(Sc1nccn1C)C(=O)c1ccc(Br)cc1 (stereo unspecified),–,8.97,–,18.4 µM (active)
COc1ccc(CCN(C)C(=O)c2cc(=O)c3ccccc3o2)cc1OC,–,-2.86,–,0.731 µM (active)
O=C(CCN1CCOCC1)N1CCCC(Nc2ccc(F)cc2)C1 (stereo unspecified),–,–,26.7% (inactive),–
O=C(Nc1nccs1)c1ccc(-c2ccc(Cl)cc2Cl)o1,–,-16.9,-9.27% (inactive),–
COc1ccccc1OCC(=O)Nc1ccc(N2CCOCC2)cc1N1CCOCC1,inactive,2.71,–,–
COCCCNC(=O)CCNS(=O)(=O)c1ccc(C)cc1,–,9.83,8.63% (inactive),–
COC(=O)c1ccc(NC(=O)c2ccc(NS(=O)(=O)c3cccc4cccnc34)cc2)cc1,inactive,-0.185,–,–
Cc1ccc(C)c(CN2CCC(CNC(=O)Nc3cccc(Cl)c3C)CC2)c1,–,-2.78,–,25.9 µM (active)
COc1cc(NC2c3ccccc3C(=O)N2c2ccc(C)cn2)cc(OC)c1OC (stereo unspecified),–,9.33,1.47% (inactive),–
CC1(C)CC(=O)C=C(Nc2ccc(F)cc2)C1,inactive,–,–,–
O=C(Nc1ccc(C(=O)N2CCOCC2)cc1)c1cnn2c(C(F)F)cc(-c3ccccc3)nc12,–,19.9,12.7% (inactive),–
Cc1cccc(/N=C/c2nc(-c3ccccc3Br)oc2O)n1,–,18.5,8.31% (inactive),–
O=C1CC(c2ccccc2)CN1S(=O)(=O)c1ccccc1 (stereo unspecified),–,-20.2,–,20.6 µM (active)
O=S(=O)(c1ccc(Cl)cc1)c1cnc2ccccc2n1,–,-118,–,29.1 µM (active)
CC1(C)C2CC[C@]1(C)C(=O)N(CCCCN1CCN(c3ccccn3)CC1)C2=O,inactive,15.1,–,–
COc1cc(NC(=O)CCc2c(C)[nH]c(=O)c(C#N)c2C)cc(OC)c1,–,-2.94,–,0.058 µM (active)
CCCN1C(=O)C2C(C(=O)Nc3cccc(OC)c3)C3C=CC2(O3)C1C(=O)NC1CCCCC1 (stereo unspecified),–,1.47,-3.79% (inactive),–
CCOC(=O)c1c[nH]c2c(C)cc(C)cc2c1=O,–,-13.9,-5.71% (inactive),–
COc1ccc(N(C(=O)Cc2cccs2)C(C(=O)NC2CCCC2)c2ccncc2)cc1OC (stereo unspecified),inactive,16.1,–,–

SMILES,outcome,cell number change [%],"lipid storage change, negative = inhibition",Potency
COc1cccc2oc3cc(C#Cc4ccccn4)ccc3c(=O)c12,–,-23,–,18.4 µM (active)
O=C(O)CCC(=O)Nc1ccc(OCC2CCCO2)cc1 (stereo unspecified),–,20.5,-2.25% (inactive),–
O=C(Cc1ccc([N+](=O)[O-])cc1)NC(C(=O)O)C(O)c1cccc([N+](=O)[O-])c1 (stereo unspecified),–,-5.25,19.1% (inactive),–
Cc1cc(C)c2c(=O)cc(C(F)(F)F)oc2n1,–,15.1,9.56% (inactive),–
Cc1ccc(S(=O)(=O)N2CCN(CC(=O)Nc3ccccc3C(=O)NC3CC3)CC2)cc1,inactive,-13.8,–,–
Cc1ccc(C(=O)C2CCN(S(=O)(=O)c3ccccc3C(=O)O)CC2)cc1,inactive,25.8,–,–
NC(=O)C1CCCN(Cc2ccc3ccccc3c2)C1 (stereo unspecified),inactive,10.8,–,–
CCN(C(=O)CN1CCN(c2cccc(Cl)c2)CC1)c1c(N)n(Cc2ccccc2)c(=O)[nH]c1=O,–,-10,8.94% (inactive),–
O=C(O)CCC(=O)Nc1ccc(/C=C/C(=O)C2CC2)cc1,–,0.554,4.47% (inactive),–
CCOCCCNC(=S)N(Cc1ccccc1)Cc1nc2ccccc2c(=O)[nH]1,–,5.59,–,0.92 µM (active)
CCOC(=O)C1CCN(C(=O)CCc2c(C)nc3c(-c4ccc(F)cc4)c(C)nn3c2C)CC1,inactive,9.15,–,–
CN(C)S(=O)(=O)c1ccc(C(=O)Oc2coc(CSc3ncccn3)cc2=O)cc1,inactive,6.85,–,–
COC(C#CCCN(C)C)(c1ccccc1)c1ccccc1,inactive,-1.59,–,–
COc1ccc(CNC(=O)CN2c3ccccc3S(=O)(=O)c3ccccc32)cc1,inactive,–,–,–
FC(F)(F)c1ccccc1-n1c(CN2CCCCC2)n[nH]c1=S,–,-9.97,-4.58% (inactive),–
CCOC(=O)c1[nH]c2ccc(Cl)cc2c1NC(=O)c1nonc1C,–,-14.5,-7.98% (inactive),–
CC(C)C[C@@H](CSc1ccc(Br)cc1)N1CCN(C)CCC1=O,–,-4.06,14.2% (inactive),–
COc1ccc2c(c1)c(CC(=O)O)c(C)n2C(=O)c1ccc(Cl)cc1,–,3.94,-2.62% (inactive),–
COc1ccc2c(c1)C(=O)N(c1ccccc1)C(=O)C2,–,-11.7,–,23.1 µM (active)
CCCNC(=O)COC(=O)c1ccc(N2CCCC2)c([N+](=O)[O-])c1,–,10,-3.38% (inactive),–
CC(=O)Nc1ccccc1/C=C/c1ccc2c(C)cc(C)c(O)c2n1,–,8.64,14.1% (inactive),–
O=C(O)C1CC(=O)N(C2CCCCC2)C1c1ccccc1 (stereo unspecified),inactive,-5.69,–,–
Cc1[nH]c2ccccc2c1/C=N/NC(=O)c1cc(C(C)C)[nH]n1,–,17.7,-1.1% (inactive),–
O=C(c1ccco1)N1N=C(c2ccc3nccnc3c2)CC1c1ccccc1 (stereo unspecified),inactive,13.8,–,–

SMILES,outcome,cell number change [%],"lipid storage change, negative = inhibition",Potency
O=C(c1ccc(F)c(F)c1)N1CCCc2ccccc21,inactive,4.4,–,–
CC(=O)c1c(C)[nH]c(C(=O)OCC(=O)N2CC(=O)Nc3ccccc32)c1C,–,17.6,20.9% (inactive),–
COc1ccc(NC2CCCN(C(=O)CSc3ccncc3)C2)cc1 (stereo unspecified),–,-29,–,0.231 µM (active)
Cc1cc(C(=O)N2CCN(S(=O)(=O)c3ccccc3)CC2)c(C)o1,–,15.7,21.7% (inactive),–
Cc1cnc(C(=O)Nc2cccc(-c3nnc4n3CCCCC4)c2)cn1,–,3.24,3.04% (inactive),–
NC(=O)c1c(NC(=O)c2ccc(F)cc2Cl)sc2c1CCC2,–,3.89,-6.16% (inactive),–
COc1ccc(NC(C)=O)cc1NC(=O)c1ccc(Cl)cc1,–,11.7,0.28% (inactive),–
CC1CCCN(S(=O)(=O)c2ccc(NC(=O)CN3CCCCC3)cc2)C1 (stereo unspecified),–,-3.44,-6.48% (inactive),–
Cc1ccc(C23CC4CC(CC(C(=O)OCC(=O)N(C)C)(C4)C2)C3)cc1,inactive,4.17,–,–
Cn1ncc(Br)c1C(=O)Nc1ccc(F)cc1F,–,0.403,7.86% (inactive),–
Clc1ccc(-c2nnc(N3CCOCC3)o2)cc1,–,3.72,4.05% (inactive),–
O=C(NC1CCCC1)C(c1c(F)cccc1Cl)N(C(=O)c1csnn1)C1CC1 (stereo unspecified),–,-12.9,–,16.4 µM (active)
CCC(C)COC(c1ccccc1)(c1ccccc1)C(Oc1nc(C)cc(C)n1)C(=O)O (stereo unspecified),inactive,–,–,–
COc1ccc2ccccc2c1/C=N/NC(=O)c1ccc([N+](=O)[O-])cc1,–,-15.8,-10.6% (inactive),–
CCC(OC(=O)c1cccs1)C(=O)NCc1ccc(C)cc1 (stereo unspecified),–,-0.108,-3.65% (inactive),–
CCOC(=O)CSc1nc2cc(S(=O)(=O)Nc3ccccc3OC)ccc2o1,–,-16.6,–,29.1 µM (active)
COCCNC(=S)Nc1ccc(S(=O)(=O)Nc2ncccn2)cc1,–,–,6.38% (inactive),–
Cc1cc(C)nc(OC(C(=O)O)C(OCC(C)C)(c2ccccc2)c2ccccc2)n1 (stereo unspecified),–,-23.5,–,29.1 µM (active)
CCc1cccc(CC)c1-n1c(SCC(=O)N2CCc3ccccc3C2)nnc1-c1cccnc1,–,1.33,–,16.4 µM (active)
NC(=O)N/N=C/c1cn(-c2ccccc2)nc1-c1ccccc1,–,15.1,13.8% (inactive),–
CCCCC(O)(CCCC)C(=O)NN(C(=O)OCC)c1ccccc1,inactive,11.1,–,–
Nc1cc([N+](=O)[O-])ccc1O,–,-17.1,–,9.2 µM (active)
Cc1ccccc1OCC(=O)Nc1c2c(nn1C(C)(C)C)CS(=O)(=O)C2,–,-4.53,-10.3% (inactive),–
CCOC(=O)Nc1ccc(S(=O)(=O)N2CCC(C)CC2)cc1,–,5.9,6% (inactive),–

SMILES,outcome,cell number change [%],"lipid storage change, negative = inhibition",Potency
CCN1C(=O)[C@H]2[C@@H](c3ccc(C)cc3)N3C(=O)N(c4ccc(C(F)(F)F)cc4)C(=O)[C@@]3(CC(C)C)[C@H]2C1=O,–,11.1,–,18.4 µM (active)
COc1ccc2c(c1)c(/C=C/c1cc[n+](C)cc1)cn2C,–,–,-25.3% (inactive),–
COc1ccc(C)cc1NC(=O)c1ccccc1NS(=O)(=O)c1ccc(Cl)s1,–,–,9.92% (inactive),–
Cc1cccc(CS(=O)(=O)c2ncc(Cl)c(C(=O)NCc3ccc4c(c3)OCO4)n2)c1,–,–,–,6.51 µM (active)
Cc1onc(-c2ccccc2)c1C(N)=O,inactive,–,–,–
CSCC[C@H](NC(=O)COc1ccc(Cl)cc1)C(=O)N1CCC2(CC1)NCCc1[nH]cnc12,inactive,–,–,–
CCOc1ncccc1C(=O)Nc1cccc(S(=O)(=O)N2CCCCC2)c1,–,-15,25.8% (inactive),–
CCOc1ccc(CCNC(=O)c2sc3nc4n(c(=O)c3c2C)CCC4)cc1,–,17.9,-17.7% (inactive),–
N#CC(C(=O)O)=C1CCCC1,–,-10.5,–,23.1 µM (active)
CS(=O)(=O)N(CC(=O)N1CCCCC1)c1ccc(Cl)c(C(F)(F)F)c1,–,0.64,3.58% (inactive),–
O=C(CC1C(=O)NC2CCCCC2N1C(=O)c1ccc(F)cc1)Nc1ccccc1 (stereo unspecified),–,18,–,29.1 µM (active)
CCOC(=O)N1CCN(CC(O)COc2ccc3c(c2)CCC3)CC1 (stereo unspecified),–,-3.83,12.3% (inactive),–
CC(NC(=O)C1CCCCC1)c1ccc2c(c1)OCCO2 (stereo unspecified),inactive,–,–,–
O=C(CN1CCN(c2ccccc2O)CC1)NC(c1ccccc1)c1ccccc1,–,6.07,16.7% (inactive),–
Cc1nc2sc(C(=O)OCC(=O)N3c4ccccc4CC3C)c(C)c2c(=O)[nH]1 (stereo unspecified),–,19.4,3.61% (inactive),–
CCOC(=O)/C(=N\Nc1cccc(Cl)c1)Sc1nnc(-c2ccc(OC)cc2)n1C,–,1.18,13.8% (inactive),–
O=C(Nc1cccc2ncccc12)c1cccnc1,–,4.51,42.3% (inactive),–
COc1cc(NC(=O)CC2NCCNC2=O)cc(OC)c1 (stereo unspecified),–,2.74,-4.51% (inactive),–
COc1ccccc1CN1CCCCCC1,–,10.4,4.08% (inactive),–
COc1ccc(N2C(=O)/C(=C/c3ccc([N+](=O)[O-])cc3)N=C2C)c(OC)c1,–,-0.57,12.2% (inactive),–
COc1cccc(NC(=S)N2CCN(C)CC2)c1,–,-7.43,-6.39% (inactive),–
CC(C)CC(=O)Nc1ccc(N2CCOCC2)cc1,–,-6.68,-2.97% (inactive),–
CC(=O)Nc1ccc(SC(C)C(=O)NC(N)=O)cc1 (stereo unspecified),–,-18.8,–,29.1 µM (active)
CC1CN(C(=O)c2ccc(C(=O)c3ccccc3)cc2)CC(C)O1 (stereo unspecified),–,-18.7,12.1% (inactive),–
